Here are results for 87 compounds from PubChem BioAssay AID463173 (ICCB-Longwood Screening Facility, Harvard Medical School, 2010).

Screen size: about 52,000 compounds; about 4,300 (8.3%) were called active. The sample as a whole holds a higher share of actives than the screen did. Values without a mark were called inactive. Cut-off read from the data, not from the text of the source: active = survival mostly below about 52% (no sharp cut-off); inactive = mostly above about 56%.

For this assay, the system named is DeltatarO mutant. The assay is described as follows: S. aureus survival, RN4220 and DeltatarO strains – OD600, teichoic acid synthesis inhibitors, primary screen (AID 463173). As to conditions: S. aureus RN4220 wild type/DeltatarO growth, OD600, 18 h, stronger effect = lower value, screened at 18.75 µg/mL (by protocol).
Regarding `O=C(Nc1cccnc1)c1cc(-c2cccc(Cl)c2)on1`, the survival was 115%.
The same measure for `COc1cc(C)ccc1OCCSc1nc2ccc(NC(=O)c3ccc4c(c3)OCO4)cc2s1`: 64%; for `O=C(Nc1cc2c(cc1C(=O)c1ccccc1Cl)OCCO2)c1ccccc1`: 113%.
The same measure for `CC(=O)c1ccc(NC(=O)CSc2nnc3ccc(-c4ccc(Cl)cc4)nn23)cc1`: 83%.
`CCOC(=O)c1ccc(-n2c(CCC(=O)O)ccc2-c2ccccc2)cc1O`: the survival was 43% (active).
Turning to `CCCn1c2ccccc2c2cnn(CC(=O)NCC3CCN(Cc4ccc(C)cc4)CC3)c(=O)c21`, the survival was 17% (active).
In the case of `CCN(CC)C(=O)c1sc2c(c1C)c(=O)n(-c1ccc(C)c(C)c1)c(=O)n2CC(=O)Nc1ccc(OC)cc1OC` it was 78%; in that of `CCOC(=O)c1c(C)c(-c2ccccc2)n(CC(=O)Nc2ccc(OCC)cc2)c1C`, 73%; in that of `Cc1cccc(N2CCN(C(=O)c3cccc(-n4c(C)nc5cccnc54)c3)CC2)c1C`, 104%.
The same measure for `CCOc1ccc(NC(=O)Cn2cc(C(=O)c3ccccc3)c(=O)c3cc4c(cc32)OCCO4)cc1`: 73%.
In the case of `COc1cc(-c2nc(Cn3nnc(C(=O)Nc4ccccc4C)c3C)c(C)o2)cc(OC)c1OC` it was 58%.
For the compound `COC(=O)CCN(C(=O)c1c(C)oc2ncnc(N3CCOCC3)c12)c1ccccc1`, the survival was 8% (active).
In the case of `COc1ccc(S(=O)(=O)N2CCC(c3nnnn3-c3ccccc3)CC2)cc1OC` it was 80%; in that of `Cc1cc(C)c2c(-n3cccc3)c(C(=O)NCC(C)c3ccccc3)sc2n1` (configuration not stated), 86%.
`Cn1cc(-c2cc3n(n2)CCC(=O)N3CCCC(=O)Nc2ccc(F)cc2F)c2ccccc21`: the survival is 128%.
In the case of `COc1ccc(OC)c(CNC(=O)Cc2ccc(NC(=O)N3CCCCc4ccccc43)cc2)c1` it was 99%; in that of `Cc1cc(C)cc(-n2ccnc2SCC(=O)Nc2nc3ccccc3s2)c1`, 71%; in that of `Cc1cccc(Oc2ccc3c(c2)Oc2ccccc2NC3=O)c1`, 73%.
In the case of `CC(C)c1nn2c(=O)cc(COC(=O)CNC(=O)c3ccccc3Cl)nc2s1` it was 125%.
On to `CCS(=O)(=O)N1CCN(S(=O)(=O)c2ccc(Cl)cc2)CC1`, for which the survival was 88%.
Consider `CC(=O)c1cccc(Nc2c3c(nc4nc(-c5cccs5)nn24)CCCC3)c1`, for which the survival was 95%.
For `Cc1ccc(OCCSc2nc3ccc(NC(=O)c4ccco4)cc3s2)cc1`, the survival is 84%.
Turning to `CC(C)(C)OC(=O)N1CC=C2C(C1)C(c1cccc(F)c1)C(C#N)=C(N)C2(C#N)C#N` (configuration not stated), the survival was 79%.
In the case of `O=C(Nc1ccc(F)c(Cl)c1)C1CCCN(c2ncnc3onc(-c4ccc(F)cc4)c23)C1` (configuration not stated) it was 78%; in that of `COc1ccc(OCc2ccc(-c3nc(C#N)c(N4CCC(C)CC4)o3)o2)cc1`, 54%.
In the case of `O=C(Cn1ncc2c3ccccc3n(Cc3ccccc3)c2c1=O)N1CCCCCC1` it was 82%; in that of `CCOc1ccccc1OCCCn1c(-c2ccc(Cl)cc2)nc2ccccc2c1=O`, 42%.
The same measure for `Cc1ccc(-c2noc(CNC(=O)c3ccc(C)c(Cl)c3)n2)cc1`: 49%; for `Cc1ccccc1CNC(=O)CCC(=O)N1CC2CCCN2c2ccccc21` (configuration not stated): 55%; for `CCOC(=O)c1ccc2ncc(C(=O)OCC)c(Nc3ccc(C)c(Br)c3)c2c1`: 39% (active).
Turning to `Cc1ccc(-n2ncc3c(N4CCN(C)CC4)ncnc32)cc1Cl`, the survival was 96%.
In the case of `Cc1ccc(-c2nc3ccccc3n3c(-c4ccccc4)c4c(=O)n(C)c(=O)n(C)c4c23)cc1` it was 97%.
`COc1ccc(OCc2nc3ccccc3n2C(C)C)cc1`: the survival was 88%.
In the case of `O=C(NCCSc1c(-c2ccc(Cl)cc2)[nH]c2ccccc12)c1ccc(S(=O)(=O)N2CCOCC2)cc1` it was 68%; in that of `Cc1ccc(-c2noc(-c3ccccc3NC(=O)C3CC(=O)N(c4cccc(C)c4)C3)n2)cc1` (configuration not stated), 66%.
Regarding `CCOc1ccc(CNC(=O)CSc2c3c(nc4cc(Cl)ccc24)CCCC3)cc1`, the survival was 51%.
In the case of `Cc1cc2oc(C(=O)N(Cc3ccco3)Cc3ccccc3Cl)c(C)c2cc1C` it was 43% (active).
`O=S(=O)(c1ccc(Cl)cc1)c1nc(-c2ccccc2)oc1N1CCN(c2ccccc2)CC1`: the survival was 86%.
The same measure for `CCOc1ccccc1NC(=O)c1sc2nc3c(cc2c1N)CN(Cc1ccccc1)CC3`: 63%; for `CCc1cccc(NC(=O)C2CCCN2S(=O)(=O)c2ccc3c(c2)n(C)c(=O)c(=O)n3C)c1` (configuration not stated): 85%; for `Cc1ccc(S(=O)(=O)N(CC(=O)Nc2ccc(Cl)cc2Cl)c2ccccc2C)cc1`: 106%.
For `Cc1cc(C)c(NC(=O)CSc2nccn2-c2cccc(Cl)c2)c(C)c1`, the survival is 73%.
For the compound `CCc1ccc(CNC(=O)CN(c2ccc(C)cc2)S(=O)(=O)N(C)C)cc1`, the survival is 76%.
In the case of `CC(=O)N1CCCc2cc(S(=O)(=O)N3CCCCC3)ccc21` it was 47% (active).
`COc1ccc(OC)c(/C=C/C(=O)Nc2ccc(C(=O)OCCC(C)C)cc2)c1`: the survival is 33% (active).
With `CCN(CC)c1cc(C)c2cc(NC(=O)c3ccc(OC)c(OC)c3)ccc2n1`, the survival was 35% (active).
The same measure for `O=C(C1CCN(S(=O)(=O)c2cccs2)CC1)N1CCN(c2cccc(Cl)c2)CC1`: 64%; for `Cc1ccc(C)c(CNC(=O)c2ccc3c(c2)nc2n3CCOC2)c1`: 67%; for `Cn1cnnc1SCC(=O)O`: 85%.
In the case of `CCOc1ccc(NC(=O)N(Cc2c[nH]c3ccccc23)C2CCCCC2)cc1` it was 74%; in that of `C=CCc1c(C)[nH]c2c(OC)cccc2c1=S`, 82%; in that of `CCc1ccc(Sc2cc(C(=O)O)c3ccccc3n2)cc1`, 78%.
In the case of `CCOC(=O)c1ccc(NC(=O)CN2C(=O)C(C)(C)c3ccccc32)cc1` it was 115%.
Regarding `Cc1ccc(Cn2c(C(=O)O)c(CNCc3ccc(C)o3)c3ccc(C)cc32)cc1`, the survival was 52%.
In the case of `CCCCSc1nc2sc3c(c2c(=O)n1-c1ccccc1C)CC(C)(C)OC3` it was 48%; in that of `CCOc1ccc(NC(c2ccc(Cl)cc2)c2nnc(-c3cccc(F)c3)o2)cc1` (configuration not stated), 90%.
As to `Cc1ccc(N2CCN(C(=O)c3ccc4c(Cl)c5c(nc4c3)CCCC5)CC2)c(C)c1`, the survival is 88%.
In the case of `Cc1ccc(S(=O)(=O)c2nnn3c2nc(NC2CCCCC2)c2sccc23)cc1C` it was 35% (active).
On to `O=C1C2=C(Nc3ccccc3SC2c2ccccc2C(F)(F)F)c2ccccc21` (configuration not stated), for which the survival is 24% (active).
For `Cc1ccc2nc(N3CCN(c4cccc(C)c4C)CC3)c3nncn3c2c1`, the survival is 39% (active).
As to `CCOc1ccccc1NC(=O)c1ccc2c(c1)CCCN2S(C)(=O)=O`, the survival was 81%.
In the case of `COc1ccccc1OCCCCn1c(-c2ccc(Cl)cc2)nc2ccccc2c1=O` it was 59%; in that of `O=C(Cn1ncc2c3ccccc3n(Cc3cccc(Cl)c3)c2c1=O)NCc1cccs1`, 99%; in that of `CCOc1ccc(N2CC(NC(=O)c3ccc(S(=O)(=O)N4CCOCC4)cc3)CC2=O)cc1` (configuration not stated), 47% (active).
The same measure for `CCCSc1nc2sc3c(c2c(=O)n1-c1ccccc1)CCC(C)C3` (configuration not stated): 2% (active); for `COC(=O)c1ccc(Cn2nc(-c3ccc(C)cc3)ccc2=O)cc1`: 133%.
In the case of `O=C(CSc1nccn1Cc1ccccc1)Nc1ccc2c(c1)OCCO2` it was 71%; in that of `COc1ccc(Cl)cc1NC(=O)CSc1cc(C)[nH]c(=O)n1`, 80%; in that of `CCOc1cc(C(=O)NCC(c2ccc(N(C)C)cc2)N2CCOCC2)cc(OCC)c1OCC` (configuration not stated), 101%.
Take `Cc1cccc(C(=O)OCc2cc(=O)n3nc(C4CCCCC4)sc3n2)c1`: the survival is 78%.
As for `COc1ccc(S(=O)(=O)NCCc2sc3nc(-c4ccc(C)cc4)nn3c2C)cc1F`, the survival is 72%.
In the case of `O=C(Nc1cccc(C(F)(F)F)c1)c1cccnc1NCCO` it was 77%.
In the case of `COc1cccc(-c2cc(C(F)(F)F)n3nc(C)c(-c4ccccc4)c3n2)c1`, the survival was 79%.
The same measure for `Cc1cccc(C(=O)NCC(c2cccs2)S(=O)(=O)c2cccs2)c1` (configuration not stated): 81%; for `COc1ccc(-c2cc(C(F)(F)F)nc(NCc3ccccc3)n2)cc1`: -4% (active); for `CCCNC(=O)N1CCc2cc(OC)c(OC)cc2C1c1cc2cc3c(cc2[nH]c1=O)OCO3` (configuration not stated): 91%.
The same measure for `Cc1ccc(N2CC(NC(=O)C3CCCC3)CC2=O)cc1C` (configuration not stated): 103%.
The same measure for `Cc1cccc(CSc2nc3cc(C(=O)NC4CCCC4)ccc3c(=O)n2Cc2ccccc2)c1`: 69%; for `COc1cccc(C(=O)Nc2nc(-c3ccc(Br)cc3)ns2)c1`: 65%.
For `CCOC(=O)Cn1c(=O)n(C2CCCCC2)c2nc(-c3ccc(C(C)C)cc3)nc(C(N)=O)c21`, the survival is 61%.
On to `CC(C)(C)OC(=O)N1CCC(c2c(C(=O)NCc3cccs3)cnn2-c2cccc(F)c2)CC1`, for which the survival was -5% (active).
`CCOC(=O)c1c(C)n(-c2ccccc2)c2ccc(OC(=O)c3cccc(Cl)c3)cc12`: the survival is 79%.
The same measure for `CC(C)(C)OC(=O)N1CC=C2C(C#N)=C(N)C(C#N)(C#N)C(c3ccc4c(c3)OCO4)C2C1` (configuration not stated): 35% (active); for `Cc1ccccc1OCCSc1nc2ccc(NC(=O)c3cccc(F)c3)cc2s1`: 100%.
The same measure for `Cc1ccc(-n2nc(C)c3c(C)cc(=O)n(CC(=O)N4CCCc5ccccc54)c32)cc1`: 80%; for `Cc1ccc(-n2ncc3c(Nc4ccc5c(c4)OCCO5)ncnc32)cc1Cl`: 117%; for `Cc1cccc(C)c1-n1ncc(C(=O)NCCCN2CCCCC2)c1C1CCN(C(=O)OC(C)(C)C)CC1`: 89%.
